Experimental data: PubChem BioAssay
Some of the results follow. Active and inactive are the calls of the source.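 The calls were made as follows, unless noted: active = GFP response vs DMSO above about 150% (limit read from the data); inconclusive = fewer than 70 events counted for a yeast strain; inactive = the rest.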

Legend:
[1] = LAP4-GFP expression modulators in yeast, confirmation, cell-based, second cherry pick, flow cytometry (AID 2621;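 active = GFP signal as percent of the solvent control above about 150%, meaning raised reporter expression, limit read from the data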;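 also: ratio of well median GFP fluorescence to plate DMSO mean so 100% = DMSO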); settings: S. cerevisiae LAP4-GFP strain, 3 h, at 10 µM, stronger effect = higher value
[2] = modulators of MEP2-GFP levels in yeast, confirmation, S. cerevisiae, flow cytometry GFP, second cherry picks (AID 2622;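 active = GFP signal above 150% of the solvent control wells, that is a rise of more than half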;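 also: median channel GFP fluorescence of all gated yeast cells per well; ratio of median GFP to plate DMSO average so 100% = DMSO level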); settings: S. cerevisiae MEP2-GFP strain, 3 h, at 10 µM, stronger effect = higher value
[3] = RPL19A-GFP modulators in TOR pathway yeast, confirmation, cell-based, S. cerevisiae, flow cytometry, second cherry pick (AID 2623;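 active = under 65% GFP response relative to DMSO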;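 also: median GFP channel fluorescence per well over the all cells gate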); settings: S. cerevisiae RPL19A-GFP strain, 3 h, at 10 µM, stronger effect = lower value, 100% means same as DMSO wells
[4] = modulators of CIT2-GFP expression in yeast, confirmation, flow cytometry, second cherry pick, single plex (AID 2624);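 also: median green fluorescence per well over all gated yeast cells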; settings: S. cerevisiae CIT2-GFP strain, 3 h, at 10 µM, stronger effect = higher value, DMSO control wells read 100%
[5] = AGP1-GFP expression modulators, hit retest, confirmation, cell-based, flow cytometry, S. cerevisiae, cherry pick set 2 (AID 2643;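 active = over 150 percent of DMSO response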;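 also: median GFP channel fluorescence over all cells without mother daughter split; sample median GFP divided by mean DMSO control so 100% equals DMSO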); settings: S. cerevisiae AGP1-GFP strain, 3 h, at 10 µM, stronger effect = higher value
[6] = inhibitors of CD8+ T cell-vesicle binding, pilot screen, LFA-1/ICAM-1 modulator project, MLPCN validation set, flow cytometry (AID 2523;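 active = response below a set limit, under 55% cells CD8-positive and vesicle-bound, and CD8 cells' 90th-percentile brightness under 279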;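 as to vesicle binding response: mean PE anti-B7-1 fluorescence of CD8+ cells relative to row control; 100% = QL9-loaded vesicles with DMSO vehicle in the same plate row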); settings: 2C mouse CD8+ T cells, at 7 µM, stronger effect = lower value; double positive events: measured here: CD8+/vesicle+ event percentage
[7] = molecular target: Integrin beta-1 (Homo sapiens) + Integrin alpha-4 (Homo sapiens) (UniProt P13612+P05556); assay: inhibition of HUTS-21 binding to VLA-4, pilot screen, VLA-4 allosteric modulator project, U937 cells, HUTS-21 mAb, flow cytometry, validation set (AID 2674;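 active = inhibition above 50%, about 3 SD of the validation set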;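 also: antibody binding induced by the VLA-4 ligand LDV present at three times its Kd; 0% = LDV ligand with antibody and no compound and 100% = antibody without LDV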); settings: HUTS-21 LIBS mAb binding, at 6.7 µM, stronger effect = higher value, binding induced by LDV ligand
Chain of Integrin beta-1 (Homo sapiens) + Integrin alpha-4 (Homo sapiens) (P05556 whole entry, looked up): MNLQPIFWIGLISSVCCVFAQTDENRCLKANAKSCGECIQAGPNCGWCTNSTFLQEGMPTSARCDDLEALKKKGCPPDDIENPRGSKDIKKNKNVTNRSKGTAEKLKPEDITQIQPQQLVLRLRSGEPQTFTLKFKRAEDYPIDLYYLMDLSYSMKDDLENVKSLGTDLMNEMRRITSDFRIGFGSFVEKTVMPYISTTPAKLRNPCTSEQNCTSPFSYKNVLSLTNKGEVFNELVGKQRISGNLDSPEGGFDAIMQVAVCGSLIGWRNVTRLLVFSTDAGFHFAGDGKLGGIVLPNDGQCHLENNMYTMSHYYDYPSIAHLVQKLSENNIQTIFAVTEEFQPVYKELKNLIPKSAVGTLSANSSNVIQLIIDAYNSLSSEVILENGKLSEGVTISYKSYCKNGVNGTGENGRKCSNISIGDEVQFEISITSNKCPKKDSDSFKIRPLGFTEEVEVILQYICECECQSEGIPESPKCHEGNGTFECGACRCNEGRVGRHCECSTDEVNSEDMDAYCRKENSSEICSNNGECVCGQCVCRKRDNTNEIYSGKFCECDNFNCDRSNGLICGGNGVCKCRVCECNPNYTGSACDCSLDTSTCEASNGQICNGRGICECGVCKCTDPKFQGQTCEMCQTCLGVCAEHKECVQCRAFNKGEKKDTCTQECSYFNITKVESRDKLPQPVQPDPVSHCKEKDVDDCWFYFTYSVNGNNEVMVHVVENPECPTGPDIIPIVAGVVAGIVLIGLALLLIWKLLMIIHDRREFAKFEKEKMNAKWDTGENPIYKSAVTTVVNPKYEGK
Chain of Integrin beta-1 (Homo sapiens) + Integrin alpha-4 (Homo sapiens) (P13612 whole entry, looked up): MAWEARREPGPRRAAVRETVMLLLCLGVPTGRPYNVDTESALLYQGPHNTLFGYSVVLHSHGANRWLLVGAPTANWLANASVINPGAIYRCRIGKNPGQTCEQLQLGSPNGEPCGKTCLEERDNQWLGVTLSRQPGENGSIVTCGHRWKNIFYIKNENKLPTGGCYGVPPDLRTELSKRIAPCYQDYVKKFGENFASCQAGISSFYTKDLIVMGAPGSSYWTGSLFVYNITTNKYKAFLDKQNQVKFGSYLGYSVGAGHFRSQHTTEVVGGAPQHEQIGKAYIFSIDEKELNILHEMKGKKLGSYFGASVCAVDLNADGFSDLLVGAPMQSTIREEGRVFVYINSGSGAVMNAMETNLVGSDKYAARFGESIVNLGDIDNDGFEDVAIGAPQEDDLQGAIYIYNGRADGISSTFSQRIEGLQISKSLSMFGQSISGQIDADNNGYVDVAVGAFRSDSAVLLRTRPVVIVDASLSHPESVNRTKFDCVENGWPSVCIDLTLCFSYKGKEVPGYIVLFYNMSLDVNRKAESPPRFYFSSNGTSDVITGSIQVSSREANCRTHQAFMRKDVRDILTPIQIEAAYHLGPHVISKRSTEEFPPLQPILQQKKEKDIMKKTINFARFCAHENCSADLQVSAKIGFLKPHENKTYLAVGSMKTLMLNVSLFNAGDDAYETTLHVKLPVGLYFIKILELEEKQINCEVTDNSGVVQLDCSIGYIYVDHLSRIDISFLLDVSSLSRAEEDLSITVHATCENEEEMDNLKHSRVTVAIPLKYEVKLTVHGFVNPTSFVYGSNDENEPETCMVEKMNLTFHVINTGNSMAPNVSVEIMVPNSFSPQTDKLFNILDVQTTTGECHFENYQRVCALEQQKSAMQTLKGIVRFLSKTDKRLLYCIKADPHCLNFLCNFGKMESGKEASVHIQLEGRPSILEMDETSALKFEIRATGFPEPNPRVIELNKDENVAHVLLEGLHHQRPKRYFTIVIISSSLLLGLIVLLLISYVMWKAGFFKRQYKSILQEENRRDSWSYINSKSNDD

[8] = superoxide lowering in aged yeast cells, pilot screen, validation compound set (AID 2706;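 active = superoxide response below 65% of plate, a cut near 3 SD across the whole screen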;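 also: yeast exposed to compound for one week at 30 degrees C before staining; 100% = mean of all compound wells on the same plate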); settings: S. cerevisiae aging, superoxide DHE fluorescence; at 10 µM, stronger effect = lower value
[9] = molecular target: Beta-adrenergic receptor kinase 1 (Homo sapiens) (UniProt P25098); assay: GRK2 binders displacing RNA aptamer, biochemical, validation, human GRK2, bead flow cytometry (AID 488806;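 active = aptamer binding inhibition above 30%, about 3 SD of noise from non-fluorescent compounds; inactive = inhibition at or below 30%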); settings: bead-bound GRK2, FAM-aptamer displacement, at 10 µM, stronger effect = higher value
Chain of Beta-adrenergic receptor kinase 1 (Homo sapiens) (P25098 whole entry, looked up): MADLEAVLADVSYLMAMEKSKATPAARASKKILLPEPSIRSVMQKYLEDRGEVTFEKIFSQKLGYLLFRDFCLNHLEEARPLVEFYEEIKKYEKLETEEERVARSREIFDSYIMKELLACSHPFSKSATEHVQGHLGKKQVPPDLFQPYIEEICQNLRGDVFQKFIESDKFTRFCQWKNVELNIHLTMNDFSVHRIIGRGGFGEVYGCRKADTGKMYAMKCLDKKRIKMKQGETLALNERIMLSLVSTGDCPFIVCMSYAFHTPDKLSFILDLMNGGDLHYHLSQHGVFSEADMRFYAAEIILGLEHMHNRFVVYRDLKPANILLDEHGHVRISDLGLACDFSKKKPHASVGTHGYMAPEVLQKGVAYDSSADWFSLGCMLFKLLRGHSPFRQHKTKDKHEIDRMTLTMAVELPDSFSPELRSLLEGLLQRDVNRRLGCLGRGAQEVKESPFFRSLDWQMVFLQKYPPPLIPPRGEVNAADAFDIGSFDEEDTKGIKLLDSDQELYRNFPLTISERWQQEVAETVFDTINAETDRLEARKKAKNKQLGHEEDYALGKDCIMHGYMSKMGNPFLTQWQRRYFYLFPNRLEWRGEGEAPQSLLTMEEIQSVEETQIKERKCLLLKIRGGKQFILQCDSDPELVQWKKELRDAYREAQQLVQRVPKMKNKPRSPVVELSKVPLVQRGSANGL

[10] = molecular target: Beta-2 adrenergic receptor (Homo sapiens) (UniProt P07550); assay: beta2AR agonists driving receptor internalization, pilot screen, cell-based, FAP fluorogen, flow cytometry, validation set (AID 504459;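 active = percent response above 42, roughly 3 SD of non-fluorescent test compounds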;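 also: agonist-driven loss of surface beta2AR via internalization measured by FAP dye flow cytometry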); settings: Am2.2-beta2AR cells, FAP surface receptor flow cytometry; at 10 µM; stronger effect = higher value
Chain of Beta-2 adrenergic receptor (Homo sapiens) (P07550 whole entry, looked up): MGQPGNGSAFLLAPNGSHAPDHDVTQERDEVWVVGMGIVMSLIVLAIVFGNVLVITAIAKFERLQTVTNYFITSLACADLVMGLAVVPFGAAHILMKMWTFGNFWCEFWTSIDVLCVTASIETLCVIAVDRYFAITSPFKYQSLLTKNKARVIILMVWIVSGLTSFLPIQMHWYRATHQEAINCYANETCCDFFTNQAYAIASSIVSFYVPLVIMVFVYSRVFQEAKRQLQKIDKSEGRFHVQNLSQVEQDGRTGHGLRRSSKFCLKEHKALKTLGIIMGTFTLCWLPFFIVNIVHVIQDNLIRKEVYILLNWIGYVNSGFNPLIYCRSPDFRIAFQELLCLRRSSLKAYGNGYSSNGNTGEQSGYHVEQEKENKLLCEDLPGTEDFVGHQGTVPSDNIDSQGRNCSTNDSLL

[11] = molecular target: AP-2 complex subunit beta (Homo sapiens) (UniProt P63010); assay: inhibitors of arrestin peptide binding to AP2, pilot screen, biochemical, validation set, GST-AP2 beads, flow cytometry (AID 504541;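 active = inhibition above 54%, about 3 SD of non-fluorescent compounds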;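 also: AP2 carries R879A mutation and is captured from E. coli lysate; bead-bound FITC arrestin peptide fluorescence measuring arrestin peptide binding to AP2; 0% = DMSO wells and 100% = excess unlabeled arrestin peptide control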); settings: FITC arrestin peptide, at 10 µM, stronger effect = higher value, AP2 beta2 appendage fragment, R879A mutant
Chain of AP-2 complex subunit beta (Homo sapiens) (P63010 whole entry, looked up, the tested form may be a part, one chain of several): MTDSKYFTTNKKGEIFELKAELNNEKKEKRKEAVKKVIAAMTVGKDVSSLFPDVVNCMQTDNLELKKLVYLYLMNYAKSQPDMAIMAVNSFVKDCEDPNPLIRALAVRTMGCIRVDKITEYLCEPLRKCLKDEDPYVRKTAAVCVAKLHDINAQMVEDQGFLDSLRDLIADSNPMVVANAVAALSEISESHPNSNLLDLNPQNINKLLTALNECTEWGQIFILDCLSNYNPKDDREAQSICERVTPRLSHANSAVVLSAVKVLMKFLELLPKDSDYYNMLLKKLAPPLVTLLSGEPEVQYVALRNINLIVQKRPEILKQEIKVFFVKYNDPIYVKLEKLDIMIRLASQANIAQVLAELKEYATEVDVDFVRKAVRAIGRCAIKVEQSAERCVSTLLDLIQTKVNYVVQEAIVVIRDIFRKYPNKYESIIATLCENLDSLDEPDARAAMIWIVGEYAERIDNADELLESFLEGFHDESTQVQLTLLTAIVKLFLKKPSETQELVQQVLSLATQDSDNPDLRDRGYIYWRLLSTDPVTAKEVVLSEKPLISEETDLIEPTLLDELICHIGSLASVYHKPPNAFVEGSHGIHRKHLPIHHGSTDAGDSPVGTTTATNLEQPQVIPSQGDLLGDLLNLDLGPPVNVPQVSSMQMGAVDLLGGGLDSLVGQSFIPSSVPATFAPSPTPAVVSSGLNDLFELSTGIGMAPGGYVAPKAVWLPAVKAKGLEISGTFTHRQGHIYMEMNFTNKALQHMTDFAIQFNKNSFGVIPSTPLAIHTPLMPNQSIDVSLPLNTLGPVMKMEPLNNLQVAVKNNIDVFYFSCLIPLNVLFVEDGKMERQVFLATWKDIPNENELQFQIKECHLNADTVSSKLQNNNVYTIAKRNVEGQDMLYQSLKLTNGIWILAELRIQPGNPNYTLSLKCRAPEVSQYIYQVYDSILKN

[12] = yeast V-ATPase proton transport modulators, S. cerevisiae, pHLuorin, HTS validation (AID 504600; in the data active = response above about 15%;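 also: plate controls were DMSO for no effect and reference compound for full effect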); settings: S. cerevisiae pHLuorin cytosolic pH, at 10 µM, stronger effect = higher value
[13] = test system: anti-desmoglein-3 scFv antibody binding to human DSG3; assay: inhibitors of anti-DSG3 scFv binding to DSG3, pilot screen, biochemical, validation compound set, bead-based, flow cytometry (AID 588368;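 active = binding below the plate cutoff, the plate median minus 3 SD, with a reading above zero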;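 also: signal is the median channel fluorescence of bead-bound GFP antibody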); settings: Protein G beads, DSG3-Fc, scFv-GFP binding, at 10 µM, stronger effect = lower value
[14] = inhibitors of fungal efflux pumps CDR1, CDR2, MDR1, pilot screen, validation compound set, multiplex, phenotypic (AID 588506;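 active = efflux inhibition above 0.42, the validation set average plus 4 SD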;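 also: Nile Red retained in cells so higher fluorescence means more efflux inhibition; 0 = negative control wells and 1 = enniatin B 25 µM full block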); settings: S. cerevisiae pump-expressing triplex, Nile Red efflux flow cytometry; at 10 µM; stronger effect = higher value; the pumps come from Candida albicans
[15] = molecular target: ATP-binding cassette sub-family B member 6 (Homo sapiens) (UniProt Q9NP58); assay: ABCB6 transporter inhibitors, pilot screen, K562-ABCB6 cells, flow cytometry, validation set (AID 588550;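 active = inhibition above the screen-wide mean plus 3 SD, about 51%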;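 also: 0% = DMSO wells and 100% = benzethonium chloride 70 µM positive control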); settings: K562-ABCB6 porphyrin accumulation, 1 h, at 10 µM, stronger effect = higher value
Chain of ATP-binding cassette sub-family B member 6 (Homo sapiens) (Q9NP58 whole entry, looked up): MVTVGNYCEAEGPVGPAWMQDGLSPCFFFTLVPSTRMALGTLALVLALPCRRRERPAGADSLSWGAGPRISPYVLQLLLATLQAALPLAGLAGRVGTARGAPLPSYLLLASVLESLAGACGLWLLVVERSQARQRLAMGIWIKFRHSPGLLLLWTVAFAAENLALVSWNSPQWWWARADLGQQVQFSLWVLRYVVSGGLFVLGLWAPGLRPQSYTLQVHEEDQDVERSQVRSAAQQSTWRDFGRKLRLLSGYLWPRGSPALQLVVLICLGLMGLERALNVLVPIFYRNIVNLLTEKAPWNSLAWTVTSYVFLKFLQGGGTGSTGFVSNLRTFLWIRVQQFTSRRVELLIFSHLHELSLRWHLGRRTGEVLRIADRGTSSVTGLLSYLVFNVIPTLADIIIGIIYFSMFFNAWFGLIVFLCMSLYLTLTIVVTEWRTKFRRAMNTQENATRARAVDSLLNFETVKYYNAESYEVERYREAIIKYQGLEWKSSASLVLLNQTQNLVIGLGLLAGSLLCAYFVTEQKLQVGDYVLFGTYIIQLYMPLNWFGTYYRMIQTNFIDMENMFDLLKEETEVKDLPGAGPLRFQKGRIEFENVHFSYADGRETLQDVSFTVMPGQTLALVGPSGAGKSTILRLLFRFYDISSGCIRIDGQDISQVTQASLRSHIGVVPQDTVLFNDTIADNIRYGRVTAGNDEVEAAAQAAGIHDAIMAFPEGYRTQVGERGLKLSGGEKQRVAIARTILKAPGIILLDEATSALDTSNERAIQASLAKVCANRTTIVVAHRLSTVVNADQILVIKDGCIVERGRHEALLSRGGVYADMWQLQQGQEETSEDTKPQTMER

[16] = promoters of myeloid differentiation in arrested cells, primary screen, cell-based, GFP/MAC1 double positive, flow cytometry, validation set (AID 588685;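 active = differentiation response of at least 50%, scaled between solvent and reference control, from cells with both markers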;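 also: compound exposure lasts four days before antibody staining and flow analysis; 0% = DMSO wells and 100% = 5 µM fulvestrant positive control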); settings: ER-HoxA9 marrow cells, stronger effect = higher value, normalized: vehicle 0, fulvestrant 100
[17] = compound autofluorescence in yeast s288c, dose response, artefact control for yeast TOR pathway GFP screen, s288c strain (AID 2757;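 active = fluorescence span over the dose series, or activity score, above about 33, limit read from the data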;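 also: thousands of bead-calibrated equivalent soluble fluorophore molecules from median cell fluorescence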); settings: S. cerevisiae s288c, 520 nm autofluorescence, flow cytometry, 3 h; at 33 µM; stronger effect = higher value; zero means same as solvent-only cells

CCn1c(SCCC(C)C)nnc1-c1c[nH]c2ccccc12
inactive: GFP response vs DMSO [1] 95.2% | GFP response vs DMSO [2] 96.1% | GFP response vs DMSO [3] 96.3% | GFP response vs DMSO [4] 100% | percent response vs DMSO [5] 96.7%

C(=C\c1ccccc1)/CN1CCN(C(c2ccccc2)c2ccccc2)CC1
66.7%: double positive events [6]
inactive: inhibition [7] -1.3% | superoxide response (% of plate) [8] 86.5% | aptamer binding inhibition [9] 0% | response [10] 11.4% | inhibition [11] 0.96% | response [12] 0.39% | binding (% of control) [13] 120% | efflux inhibition (fraction of control) [14] -0.24 | inhibition [15] 16% | differentiation response [16] 1.64%

COc1ccc(CCNC(=O)CS(=O)(=O)Cc2nc(-c3ccc(C)cc3)oc2C)cc1OC
inactive: GFP response vs DMSO [1] 103% | GFP response vs DMSO [2] 99.6% | GFP response vs DMSO [3] 95.5% | GFP response vs DMSO [4] 100% | percent response vs DMSO [5] 101%

CCCCNc1c(-c2cccc(Sc3ccc(OC)cc3)c2)nc2ccccn12
inactive: GFP response vs DMSO [1] 138% | GFP response vs DMSO [2] 129% | GFP response vs DMSO [3] 92.7% | GFP response vs DMSO [4] 120% | percent response vs DMSO [5] 90.6%

CN1CCc2cccc3c2[C@H]1Cc1ccc(O)c(O)c1-3
61%: double positive events [6]
inactive: vesicle binding response [6] 187% | inhibition [7] -17.1% | aptamer binding inhibition [9] 4% | response [10] 6.81% | inhibition [11] 3.9% | response [12] 2.95% | binding (% of control) [13] 94.3% | efflux inhibition (fraction of control) [14] 0.08 | inhibition [15] -1% | differentiation response [16] 20.8%

CNc1nc(N(C)C)nc(N(C)C)n1
inactive: vesicle binding response [6] 64.3% | inhibition [7] -2.53% | aptamer binding inhibition [9] -1% | response [10] 8.29% | inhibition [11] 14.9% | response [12] 3.55% | binding (% of control) [13] 107% | inhibition [15] 11% | differentiation response [16] 41.3%
62.1%: double positive events [6]
active: efflux inhibition (fraction of control) [14] 0.92

COc1ccc2cc(-c3nc4ccccc4n3C)c(=O)oc2c1
65.4%: double positive events [6]
inactive: vesicle binding response [6] 147% | inhibition [7] -9.79% | aptamer binding inhibition [9] 1% | response [10] -16.5% | response [12] -29.1% | binding (% of control) [13] 95.5% | efflux inhibition (fraction of control) [14] -0.2 | inhibition [15] 7% | differentiation response [16] 17.8%

Cc1[nH]c2ccccc2c1C(=O)CN1CCCC1
61.6%: double positive events [6]
inactive: vesicle binding response [6] 26% | inhibition [7] -4.6% | aptamer binding inhibition [9] -4% | response [10] 7.28% | inhibition [11] 4.83% | response [12] -0.48% | binding (% of control) [13] 110% | efflux inhibition (fraction of control) [14] 0.24 | inhibition [15] 48% | differentiation response [16] 28.6%

C#CCOCCOCCOCCNc1nc(N2CCN(C(=O)CCCCCCCCCCNC(=O)[C@H](CCCCN)n3cc(C)nn3)CC2)nc(N2CCN(C(=O)CCCCCCCCCCNC(=O)[C@H](CO)n3cc(CCCSC)nn3)CC2)n1
inactive: GFP response vs DMSO [1] 109% | GFP response vs DMSO [2] 119% | GFP response vs DMSO [3] 97.6% | GFP response vs DMSO [4] 110% | percent response vs DMSO [5] 104%

CCC(=C/c1sc2ccc3ccccc3c2[n+]1C)/C=C1\Sc2ccc3ccccc3c2N1C
active: GFP response vs DMSO [1] 2930% | GFP response vs DMSO [2] 285% | GFP response vs DMSO [4] 303%
inactive: GFP response vs DMSO [3] 451% | percent response vs DMSO [5] 98.8%

O=C(COc1cccnc1[N+](=O)[O-])Nc1ccc(Cl)cc1F
inactive: GFP response vs DMSO [1] 99.2% | GFP response vs DMSO [2] 101% | GFP response vs DMSO [3] 99.5% | GFP response vs DMSO [4] 103% | percent response vs DMSO [5] 97.4%

COc1cccc(/C=N/Nc2ncc(C(F)(F)F)cc2Cl)c1O
inactive: GFP response vs DMSO [2] 143% | GFP response vs DMSO [3] 102% | GFP response vs DMSO [4] 132% | percent response vs DMSO [5] 86.2% | fluorescence change (kMESF span) [17] 1.52
active: GFP response vs DMSO [1] 200%

CN(Cc1ccccc1)C(=O)C(=O)c1cn(CC(=O)N2CCCC2)c2ccccc12
inactive: GFP response vs DMSO [1] 103% | GFP response vs DMSO [2] 96.1% | GFP response vs DMSO [3] 95% | GFP response vs DMSO [4] 103% | percent response vs DMSO [5] 98.3%
